# Assay results published in PubChem BioAssay AID504521 (NMMLSC, 2011).
# Some of the results follow. Activity calls are given as the source filed them.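 How the source made its calls: active means compounds whose bead fluorescence drops by more than 37 kMESF across the dose range, marking them as dye quenchers; inactive means the rest.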
# Assay: quenching of fluorescent RNA aptamer on beads, dose response, artefact control for GRK2 RNA aptamer inhibitor project, biochemical, cherry pick 1, bead-based flow cytometry (AID 504521)
# Details: stronger effect = higher value
row,SMILES,fluorescence change (kMESF span)
1,COc1ccc(N2CCN(C(CNS(=O)(=O)c3ccc(C)cc3)c3ccccc3)CC2)cc1 (stereo not given),7.4 kMESF (inactive)
2,CCN1/C(=C\c2ccc3ccccc3[n+]2CC)Sc2cc(C)ccc21,8.1 kMESF (inactive)
3,O=C(CCS(=O)(=O)c1ccc(Br)cc1)NCCc1ccc(Cl)cc1,10.9 kMESF (inactive)
4,CCN1/C(=C/c2ccc3ccc(C)cc3[n+]2CC)Sc2ccccc21,-1.6 kMESF (inactive)
5,C=C(C)C(=O)Nc1cccc(C2=NOC3(C2)C[C@H](C(N)=O)N(C(=O)C(c2ccccc2)c2ccccc2)C3)c1 (stereo not given in full),-3.5 kMESF (inactive)
